Measured values: PubChem BioAssay (Tox21)
Records with an inconclusive call do not appear. Values without a mark were called inactive. Activity calls are given as the source filed them. The call rests on the fitted dose curve. Positions of bridges follow the written chain, without caps; N, C: chain ends. Non-standard residues stand in square brackets, D forms with d. Residues, ends and D or L forms follow the SMILES beside them. *: point of attachment. X1 = CC[C@@H](C)[C@@H](N)C1=N[C@H](C(=O)*)CS1; d(aIle) = CC[C@H](C)[C@@H](N)C(=O)O; dOrn = NCCC[C@@H](N)C(=O)O

Test: qHTS assay to identify small molecule antagonists of the estrogen receptor alpha (ER-alpha) signaling pathway using the BG1 cell line (AID 743080);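 further: BG1 cells stimulated with 17beta-estradiol alongside compound; nearly all actives have a fitted effect of over 25% in size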
Settings: BG1Luc4E2 ERE-luciferase antagonist mode, luminescence; series mostly up to 70.3 µM; activity change, negative = inhibition: at the top concentration
Procedure, shortened: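 Seeding, 24 h rest, compound transfer from DMSO, 17beta-estradiol addition, 21.5 h incubation, CellTiter-Fluor (30 min, 37 C), then ONE-Glo (30 min, room temperature): this sequence was run on BG1-Luc-4E2 reporter cells.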
On the % scale 0 is the no-effect control and ±100 the full control effect; potency means the concentration at half of the fitted maximal effect.

Compound | activity change, negative = inhibition | Potency
CC(=O)O[C@H]1C[C@@H]2CC[C@@H]3[C@H](CC[C@@]4(C)[C@H]3C[C@H]([N+]3(C)CCCCC3)[C@@H]4OC(C)=O)[C@@]2(C)C[C@@H]1[N+]1(C)CCCCC1 | -0.718% | 
CCN(CC)CCOC[C@H]1O[C@@H](O)[C@H](OCCN(CC)CC)[C@@H](O)[C@@H]1O | 0.842% | 
CCOC(=O)COc1ccc2c(=O)cc(-c3ccccc3)oc2c1 |  | inactive
CCCCCCCCCCCC[n+]1ccc2ccccc2c1 |  | 7.5 µM (active)
O=C1CC[C@@H](C(=O)N[C@H]2C[C@@H]2c2ccccc2)N1 | 6.95% | 
NC[C@H]1O[C@H](O[C@H]2[C@H](O)[C@@H](O[C@H]3O[C@H](CO)[C@@H](O)[C@H](N)[C@H]3O)[C@H](N)C[C@@H]2N)[C@H](N)C[C@@H]1O | 0% [at 32.5 µM] | 
C/C(=C\C(=O)OCCCCCCCCC(=O)O)C[C@@H]1OC[C@H](C[C@@H]2O[C@H]2[C@@H](C)[C@H](C)O)[C@@H](O)[C@H]1O | -1.31% | 
O=P(O)(O)C(O)(Cn1ccnc1)P(=O)(O)O | 11.5% | 
CCOc1ccc(S(=O)(=O)O)c2cccnc12 | 6.09% | 
CC(=NCc1ccccc1)c1ccccc1O | 1.52% | 
CC(=O)OCC(=O)[C@@]1(O)CC[C@H]2[C@@H]3CCC4=CC(=O)CC[C@]4(C)C3=CC[C@@]21C | 5.73% | 
O=C(O)c1cc2cc(Cc3cccnc3)ccc2o1 | 2.45% | 
CC[C@@H](C)[C@@H](N)C1=N[C@H](C(=O)N[C@@H](CC(C)C)C(=O)N[C@@H](CCC(=O)O)C(=O)N[C@@H](C(=O)N[C@@H]2CCCCNC(=O)[C@@H](CC(N)=O)NC(=O)[C@@H](CC(=O)O)NC(=O)[C@@H](Cc3cnc[nH]3)NC(=O)[C@@H](Cc3ccccc3)NC(=O)[C@@H]([C@H](C)CC)NC(=O)[C@@H](CCCN)NC2=O)[C@@H](C)CC)CS1 (X1-LE[d(aIle)][dK][dOrn][dI][dF][dH][dD][dN]; lactam 4-C) |  | inactive
